Results on twelve compounds are retold here after PubChem BioAssay (NCATS).

Where “and” joins values, the source holds several entries; their conditions need not be identical. Equal entries are not always repeated. A number with no mark means an inactive call. Records with an inconclusive call do not appear. Calls of active or inactive are those of the source. Unless noted, calls come from the whole dose curve; as a rule, active = well fitted curve in the direction sought with a large enough effect; inconclusive = small, poorly fitted or top-dose-only effect, or another doubt; inactive = no such curve, though single readings can be large; an effect the other way counts as inactive or inconclusive. Peptide text beside a SMILES is read from it.

In assay [1] the target is Glucocorticoid receptor (Homo sapiens) (UniProt P04150). Put plainly: GR-GFP Redistribution (AID 450;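 active = compounds whose dose series gives a full or clear partial fitted curve of increased nuclear translocation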; note: potency is the fitted concentration of half-maximal effect). Particulars: U2OS GR-GFP nuclear translocation, laser cytometry, 2 h.
Glucocorticoid receptor (Homo sapiens), sequence (P04150 whole entry, looked up): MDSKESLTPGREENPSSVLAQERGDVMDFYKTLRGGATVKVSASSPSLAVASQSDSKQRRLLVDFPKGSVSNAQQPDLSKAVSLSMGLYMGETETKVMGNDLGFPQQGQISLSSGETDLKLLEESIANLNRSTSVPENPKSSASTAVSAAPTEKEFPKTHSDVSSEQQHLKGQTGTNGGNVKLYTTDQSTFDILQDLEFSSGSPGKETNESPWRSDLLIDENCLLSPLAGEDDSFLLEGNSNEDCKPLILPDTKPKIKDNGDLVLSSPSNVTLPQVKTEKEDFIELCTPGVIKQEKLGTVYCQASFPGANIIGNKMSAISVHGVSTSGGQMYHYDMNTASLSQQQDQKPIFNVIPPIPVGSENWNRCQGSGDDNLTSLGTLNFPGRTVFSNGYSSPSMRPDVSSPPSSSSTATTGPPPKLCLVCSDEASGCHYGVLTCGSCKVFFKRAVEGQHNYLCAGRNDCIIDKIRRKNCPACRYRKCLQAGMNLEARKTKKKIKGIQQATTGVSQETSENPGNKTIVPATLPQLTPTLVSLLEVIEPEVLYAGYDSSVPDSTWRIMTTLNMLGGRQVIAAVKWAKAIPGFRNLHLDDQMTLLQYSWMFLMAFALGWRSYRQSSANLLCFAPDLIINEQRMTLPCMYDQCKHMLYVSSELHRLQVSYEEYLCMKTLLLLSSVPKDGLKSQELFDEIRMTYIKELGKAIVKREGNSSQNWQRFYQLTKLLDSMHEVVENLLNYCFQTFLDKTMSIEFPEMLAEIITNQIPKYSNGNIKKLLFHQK
The target is the same in assay [2]. Put plainly: GR-EFC Redistribution (AID 451; calls by dose curve; note: potency is the fitted concentration of half-maximal effect). Particulars: CHO-K1 GR-EFC translocation, beta-gal luminescence, 2 h. The essentials:
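CHO-K1 cells expressing nuclear EA and GR-ED fragments of b-gal; compounds titrated up to 46 uM final, 2 h at 37 C. GR nuclear translocation read as complemented b-gal luminescence after 1 h RT detection.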

Assay [3] can be described thus: Cell Viability - N2a (AID 540).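 Note: plate controls were DMSO alone for no effect and tamoxifen control for full effect; nearly all actives have a fitted effect of over 45% in size.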 Particulars: N2a mouse neuroblastoma cell viability; activity change, negative = cytotoxicity: at 92.2 µM (top of the series). The method in brief:
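Mouse neuroblastoma N2a cells (1500/well) were preincubated 5 hr at 37 °C, then exposed to compounds for 40 hr at 37 °C in complete medium. Viability was read as intracellular ATP by CellTiter-Glo luminescence; AC50 from Hill fits.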

A short description of assay [4]: Cell Viability - HUV-EC-C (AID 542). For activity change, negative = cytotoxicity: % is set by controls: 0 for no effect and ±100 for the full control effect. Note: nearly all actives have a fitted effect of over 35% in size. Note: potency is the fitted concentration of half-maximal effect. To be noted: HUV-EC-C endothelial cell viability, qHTS; series mostly up to 92.2 µM. The method in brief: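 HUV-EC-C normal human vascular endothelial cells, 1000 cells/well, pre-incubated 5 hr at 37 °C, then exposed to compounds for 40 hr at 37 °C in complete medium. Viability measured as intracellular ATP by CellTiter-Glo luminescence; AC50 from Hill fits.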
(In general: In qHTS, concentration-response curves come from the screen itself.)

Assay [5] is described as follows: Cell Viability - H-4-II-E (AID 543). Note: nearly all actives have a fitted effect of over 35% in size. Note: potency is the fitted concentration of half-maximal effect. To be noted: H-4-II-E rat hepatoma viability; series mostly up to 92.2 µM. The method in brief:
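Rat hepatoma H-4-II-E cells (1500/well) were plated, incubated 5 hr at 37 °C, then exposed to compounds for 40 hr at 37 °C. Cellular ATP was read by CellTiter-Glo luminescence; AC50 came from Hill-equation fits of concentration-response data.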

A short description of assay [6]: Cell Viability - Renal Proximal Tubule (AID 545). Note: nearly all actives have a fitted effect of over 40% in size. To be noted: renal proximal tubule cells viability, primary cells of rat origin; series mostly up to 91.7 µM. The essentials: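 Viability taken as intracellular ATP (CellTiter-Glo luminescence) after 40 hr, 37 °C compound treatment of primary proximal tubule cells from rat kidney, 1000 cells/well; Hill-equation fits of qHTS concentration-response data gave AC50.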

Assay [7] deals with 3',5'-cyclic-AMP phosphodiesterase 4B (Homo sapiens) (UniProt Q07343). As to the kind of experiment: qHTS Assay for Inhibitors of PDE-IV (AID 607; active = well fitted activation curve with a large enough effect in the main read-out, with a control signal flat, not every such curve was filed as active; note: % of control where 0% means no effect). To be noted: HEK293 ACTOne CNG channel cells, membrane potential fluorescence; series mostly up to 22.9 µM. The essentials:
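HEK293 ACTOne cells with CNG channel (1000/well), endogenous PDE4; membrane potential dye, compounds up to 22.9 uM final. Fluorescence Ex 535/Em 590; RO 20-1724 (100 uM final) as reference.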

The nature of assay [8]: Cellular Toxicity (caspase-3) HepG2 (AID 654).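 Note: cells exposed to compound for 16 hours before reading; 0% = DMSO alone and 100% = caspase signal from 100 µM tamoxifen.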 Particulars: HepG2 caspase-3 activation, luminescence, 0% = DMSO only, 100% = tamoxifen; series mostly up to 92.2 µM. The essentials:
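HepG2 cells (1500/well) in complete medium were treated with compounds for 16 hr at 37 °C. Caspase-3/7 activity was then read as luminescence from peptide-aminoluciferin cleavage. AC50 came from Hill fits, normalized to DMSO and 100 uM tamoxifen.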

The nature of assay [9]: Cellular Toxicity (caspase-3) HUV-EC-C (AID 656). Particulars: HUV-EC-C cells, caspase-3 activation (apoptosis), vehicle = 0, 100 µM tamoxifen = 100%; series mostly up to 92.2 µM. The method in brief:
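Luminescent Caspase-Glo 3/7 readout after 16 h, 37 °C compound exposure of HUV-EC-C endothelial cells, 1000 per well, complete medium. AC50 derived by Hill fitting, with DMSO as baseline and 100 uM tamoxifen as full activation.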

Assay [10] can be described thus: Cellular Toxicity (caspase-3) SHSY5Y (AID 657). Particulars: SH-SY5Y caspase-3 activation, DMSO zero, 10 µM staurosporine = 100%; series mostly up to 91.7 µM. The essentials:
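Luminescent Caspase-Glo 3/7 read-out, 1 hr room temperature, follows 16 hours of compound treatment of SH-SY5Y cells at 37 °C. Normalization: DMSO basal, 10 uM staurosporine as 100%; AC50 values from Hill-equation concentration-response fits.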

The nature of assay [11]: Cellular Toxicity (caspase-3) MRC-5 (AID 659). Particulars: MRC-5 cells, luminescence, normalized: DMSO 0%, 10 µM staurosporine 100%; series mostly up to 91.7 µM. The essentials:
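MRC-5 human normal lung fibroblasts, 1500 cells/well, treated 16 h at 37 °C in complete medium. Caspase 3/7 measured by Caspase-Glo luminescence after 1 h at room temperature. Normalized to DMSO and 10 uM staurosporine; AC50 from Hill fit.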

Assay [12] can be described thus: Cellular Toxicity (caspase-3) Mesangial (AID 660). To be noted: mesangial cells, normalized: DMSO 0%, 100 µM tamoxifen 100%; series mostly up to 91.7 µM. The essentials: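 Human renal glomerular mesangial cells (1000/well) were treated with compounds for 16 h at 37 °C in complete medium, then caspase 3/7 activity was read by Caspase-Glo luminescence. Data were normalized to DMSO and 100 uM tamoxifen; AC50 from Hill fits.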

Assay [13] in a line: Cellular Toxicity (caspase-3) SK-N-SH (AID 661). Particulars: SK-N-SH caspase-3 activation, qHTS, DMSO as zero, staurosporine as full; series mostly up to 91.7 µM. The essentials: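 SK-N-SH human neuroblastoma cells (1500/well) were treated with compounds for 16 hr at 37 °C in complete medium; caspase 3/7 activity was read by Caspase-Glo luminescence. AC50 came from Hill fits of data normalized to DMSO and 10 uM staurosporine.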

The nature of assay [14]: Cellular Toxicity (caspase-3) H-4-II-E (AID 663).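 Note: cells exposed to compound for 16 hr before readout.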 Particulars: H-4-II-E rat hepatoma, scaled: DMSO 0%, 100 µM tamoxifen 100%; series mostly up to 92.2 µM. The essentials: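 Rat hepatoma H-4-II-E cells (1500/well) plated 5 hr, then exposed to compound titrations for 16 hr at 37 °C. Caspase-Glo 3/7 luminescence read after 20 min at RT; data normalized to DMSO and 100 uM tamoxifen, AC50 from Hill fits.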

The nature of assay [15]: Cellular Toxicity (caspase-3) Hek293 (AID 664).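 Note: cells exposed to compound for 16 h at 37 °C before readout.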 To be noted: HEK293 caspase-3 activation, DMSO = 0%, 100 µM tamoxifen = 100%; at 92.2 µM (top of the series). The method in brief:
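HEK293 cells were exposed to compounds in complete medium for 16 hr at 37 °C, then caspase-3/7 activity was read by Caspase-Glo 3/7 luminescence after 20 min at room temperature. Data normalized to DMSO and 100 uM tamoxifen; AC50 from Hill fits.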

A short description of assay [16]: Cellular Toxicity (caspase-3) N2a (AID 665).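 Note: compound exposure lasted 16 h at 37 °C before readout.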 Particulars: N2a cells, luminescence, normalized: DMSO 0%, 10 µM staurosporine 100%; series mostly up to 92.2 µM. The method in brief: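 Mouse N2a neuroblastoma cells (1500/well) were treated with compounds for 16 h at 37 °C, then caspase-3/7 activity was read by Caspase-Glo luminescence after 1 h at room temperature. Data were normalized to DMSO and 10 uM staurosporine; AC50 from Hill fits.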

Assay [17] concerns the target Mitogen-activated protein kinase 10 (Mus musculus) (UniProt Q61831). As to the kind of experiment: JNK3 AlphaScreen Assay (AID 530; active = well fitted curve in either direction with a large enough effect, not every such curve was filed as active;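 note: kinase came from lysate of stimulated human HepG2 cells; signal reports phosphorylation of biotinylated GST-cJun 1-79 at Ser73 with 10 µM ATP; % is set by controls: 0 for no effect and ±100 for the full control effect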). To be noted: JNK3 lysate, c-Jun phosphorylation; series mostly up to 57.1 µM. The method in brief:
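qHTS format: compounds tested as titrations against IL-1beta/TNF-alpha-activated HepG2 lysate JNK3 with biotin-GST-cJun substrate and 10 uM ATP at room temperature. Loss of anti-phospho-cJun AlphaScreen signal indicates inhibition.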
(Bead proximity is the source of the signal in Alpha formats.)

Assay [18] in a line: Cell Viability - NIH 3T3 (AID 541).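 Note: plate controls were DMSO alone for no effect and tamoxifen positive control for full effect; nearly all actives have a fitted effect of over 25% in size.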 Particulars: NIH 3T3 cell viability, qHTS; series mostly up to 92.2 µM. The essentials:
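NIH 3T3 mouse embryo fibroblasts (1000 cells/well) were plated in complete medium and treated with compound for 40 hr at 37 °C. Viability was read as intracellular ATP by CellTiter-Glo luminescence; AC50 values came from Hill-equation fits of concentration-response data.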

Assay [19] can be described thus: Cell Viability - SH-SY5Y (AID 544). Note: nearly all actives have a fitted effect of over 55% in size. Particulars: SH-SY5Y neuroblastoma cell viability; series mostly up to 92.2 µM. The method in brief:
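Human neuroblastoma SH-SY5Y cells (1500/well) in complete medium were exposed to compounds for 40 hr at 37 °C; intracellular ATP was then quantified by CellTiter-Glo luminescence after 20 min at room temperature. AC50 came from Hill-equation concentration-response fits.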

A short description of assay [20]: Cell Viability - Mesenchymal (AID 546).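 Note: cells exposed to compound for 40 hours before reading.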 To be noted: mesenchymal cells viability, qHTS; series mostly up to 91.7 µM. The essentials: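 Human kidney mesenchymal cells from normal renal glomeruli, 1000 cells/well, rested 5 hr at 37 °C, then treated 40 hr at 37 °C in complete medium. Cellular ATP read by CellTiter-Glo luminescence; AC50 from Hill-equation fits.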

3',5'-cyclic-AMP phosphodiesterase 4B (Homo sapiens), sequence (Q07343 whole entry, looked up): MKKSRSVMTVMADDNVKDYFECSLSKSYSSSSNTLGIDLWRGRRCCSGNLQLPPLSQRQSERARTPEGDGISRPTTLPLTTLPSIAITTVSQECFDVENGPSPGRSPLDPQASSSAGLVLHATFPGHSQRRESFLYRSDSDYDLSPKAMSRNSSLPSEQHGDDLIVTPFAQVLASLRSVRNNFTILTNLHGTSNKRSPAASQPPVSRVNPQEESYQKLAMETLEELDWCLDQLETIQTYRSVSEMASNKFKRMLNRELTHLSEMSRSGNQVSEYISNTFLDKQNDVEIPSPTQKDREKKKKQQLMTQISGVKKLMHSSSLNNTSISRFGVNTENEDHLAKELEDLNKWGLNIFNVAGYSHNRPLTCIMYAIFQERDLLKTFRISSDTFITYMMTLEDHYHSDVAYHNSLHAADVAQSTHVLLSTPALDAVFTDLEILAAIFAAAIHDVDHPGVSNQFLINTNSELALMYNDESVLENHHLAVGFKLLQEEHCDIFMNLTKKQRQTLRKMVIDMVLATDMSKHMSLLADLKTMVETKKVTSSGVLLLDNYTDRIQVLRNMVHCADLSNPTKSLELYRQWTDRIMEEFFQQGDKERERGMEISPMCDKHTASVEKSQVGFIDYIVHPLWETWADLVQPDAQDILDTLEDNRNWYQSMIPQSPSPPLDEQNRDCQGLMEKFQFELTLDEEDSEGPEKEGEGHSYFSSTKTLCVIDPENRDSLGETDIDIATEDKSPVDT

Take `Cc1cc(O)c2c(c1)C(=O)c1cc(O)cc(O)c1C2=O`: the Potency was over 46 µM in assay [1], over 46 µM in assay [2], 31.6 µM (active) in [4] and 63.1 µM (active) in assay [5]. For the same compound, the activity change, negative = cytotoxicity in assay [3] was -117% (active). Besides, in assay [6], the Potency entry is “inactive”. Besides, the call in assay [7], in assay [8], in [9], in assay [10], in [11] and in assay [12] was inactive. For the same compound, the compound was called inactive in assay [13], in [14] and in [16]. Also, in assay [15], the caspase-3 activation is -8.76%.
Consider `O=C1NC(=O)C(c2ccccc2[N+](=O)[O-])=C1Nc1ccc(O)c(Cl)c1`, for which the Potency in [1] and in [2] was over 46 µM throughout. In [7], the outcome was inactive.
Consider `Nc1nc(OCc2ccccc2)c2[nH]cnc2n1`, for which the Potency in assay [1] and in assay [2] was over 46 µM throughout. Besides, the compound was called inactive in assay [7].
`Cc1ccc(C)c(OCCCC(C)(C)C(=O)O)c1`: the Potency entry in assay [17], in assay [3], in assay [18], in [4], in assay [5] and in assay [19] was “inactive” throughout. Also, the Potency result in assay [6] and in [20] was “inactive” throughout. Also, the compound was called inactive in [7], in [8], in assay [9], in assay [10], in [11] and in assay [12]. Besides, the outcome in assay [13], in [14] and in assay [16] was inactive. In assay [15], the caspase-3 activation was -2.65%.
Take `CC1(C)NC(=O)N(c2ccc([N+](=O)[O-])c(C(F)(F)F)c2)C1=O`: the Potency entry in assay [17] is “inactive”. For the same compound, the result in assay [7] was inactive.
Take `COC(=O)[C@H](Cc1ccccc1)NC(=O)[C@@H](N)CC(=O)O` (H-Asp-Phe-OMe): the Potency result in [17], in [3], in assay [18], in assay [4], in [5] and in assay [19] was “inactive” throughout. The Potency entry in assay [6] and in assay [20] was “inactive” in each case. In addition, the compound was called inactive in assay [8], in assay [9], in assay [10], in assay [11], in assay [12] and in assay [13]. For the same compound, the compound was classed as inactive in assay [14] and in assay [16]. Besides, in [15], the caspase-3 activation was 1.4%.
Regarding `O=c1c(O)c(-c2ccc(O)cc2O)oc2cc(O)cc(O)c12`, the Potency was > 46 µM and > 20.6 µM in assay [1]; over 46 µM in assay [2]. Also, the Potency result in assay [17] was “inactive”. Further, the result in [7] was inactive.
For the compound `Cc1nc2n(c(=O)c1CCN1CCC(c3noc4cc(F)ccc34)CC1)CCCC2`, the Potency result in assay [17] is “inactive”. In assay [7], the outcome was inactive.
With `Cc1cc2cc3c(C)cc(=O)oc3c(C)c2o1`, the Potency result in assay [17] is “inactive”. Besides, the result in [7] was inactive.
As to `NCCCCNCCCN`, the Potency in assay [1] and in assay [2] was over 46 µM in each case. Besides, in [17], the Potency entry is “inactive”. For the same compound, in [7], the compound was called inactive.
As to `O=C(O)c1cc(=O)c2c(OCC(O)COc3cccc4oc(C(=O)O)cc(=O)c34)cccc2o1`, the Potency result in [17] is “inactive”. The compound was called inactive in assay [7].
Consider `CCCCC(CC)COC(=O)C(C#N)=C(c1ccccc1)c1ccccc1` (stereo unspecified), for which the Potency entry in [4], in assay [19], in [6] and in assay [20] was “inactive” each time. The compound was classed as inactive in assay [8], in assay [9], in [10], in assay [11], in [12] and in assay [13]. Further, the compound was called inactive in [14] and in [16]. Further, in [15], the caspase-3 activation was 2.23%.
